Wnt bcat act – activates Wnt/beta-catenin signaling in a reporter cell assay; 300,000 tested, 1.2% active; activator, plate reader; activation, % at 9.35 µM; in the data active = activation above about 30%, passing the limit was not always enough; inconclusive = no clear call, values can overlap the other calls;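 also: 0% = neutral control wells and 100% = positive control wells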
MITF TRPM1 inh – reduces MITF-dependent TRPM1 promoter luciferase signal; SK-MEL-5 TRPM1 promoter luciferase, 24 h; inhibition, % at 12.5 µM; 330,000 tested, 0.83% active; AID 488899;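 active = mean inhibition across replicates of 60% or more, whatever share of single replicates reaches that level; inconclusive = some that reach 60%, reason not given; inactive = mean inhibition across replicates below 60%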
EBV LMP1 NFkB – inhibitors of Epstein-Barr LMP1-induced NF-kappaB reporter; LMP1-induced NF-kappaB luciferase reporter cells, luminescence; inhibition, % at 12.5 µM; 350,000 tested, 0.69% active; AID 504558; in the data active = inhibition above about 41%; inconclusive = no clear call, values can overlap the other calls;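 also: 0% = neutral control wells and 100% = reference inhibitor control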
Statin myotox sup – protects C2C12 myotubes from simvastatin toxicity. ATP luminescence, 48 h; scaled: DMSO 0, geranylgeraniol control 100. 330,000 tested, 0.78% active. rescue of ATP level, % at 7.49 µM;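 active = mean ATP rescue above about 67%, or every replicate alone reaching that limit, limit read from the data, passing the limit was not always enough; inconclusive = no clear call, values can overlap the other calls; inactive = mean under the limit and some replicate under it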;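 also: myotubes were challenged with 10 µM simvastatin during compound exposure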
esBAF inh – inhibitors of esBAF chromatin remodeling in mouse ES cells | reporter increase, % at 12.5 µM | 350,000 tested, 2% active | Bmi1-luciferase knock-in reporter, 24 h; 100% = twice the neutral-well signal; in the data active = activation above about 40%; inconclusive = no clear call, values can overlap the other calls;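 also: 0% = median of the plate's neutral control wells and 100% = double that signal; a rise in the Bmi1 reporter signal indicates esBAF inhibition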
MITF act – increases MITF-driven TRPM1 promoter luciferase signal | SK-MEL-5 TRPM1-promoter luciferase, 24 h; % of positive control, neutral wells = 0 | activation, % at 12.5 µM | 300,000 tested, 0.75% active;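 active = mean activation of at least 80% with every replicate also reaching 80%; inconclusive = mean reaches 80% but some replicate falls short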;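 also: 0% = neutral control wells and 100% = parthenolide positive control wells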
The depositor's hits bear a star; ? = inconclusive; . = no result given. Compounds with a hit are over-represented: about 4% of the library has one in this group of screens.

SMILES	Wnt bcat act	MITF TRPM1 inh	EBV LMP1 NFkB	Statin myotox sup	esBAF inh	MITF act
CCOC(=O)c1ccc2c(c1)nc(-c1ccccn1)n2CC	26	-58	-38	-4	73*	64
CCOC(=O)Nc1ccc(Oc2ccccc2)cc1	55*	-86	-19	-7	54*	90*
CCSC1(SCC)N=C(N)C2(C#N)C(c3ccc(F)cc3)C12C#N (stereo not given)	.	82*	-13	142*	0	-82
COc1cc(C(=O)NCCc2ccc(F)cc2)c([N+](=O)[O-])cc1OC	0	-3	17	-4	5	6
CCc1sc(C(=O)Nc2ccc3c(c2)OCCO3)cc1Br	43*	-101	-29	-12	51*	104*
C[C@H](O)[C@@H]1C(=O)N2CCc3ccc(N4CCOCC4)cc3[C@@H]2C[C@@H]1N(C)S(=O)(=O)c1ccccc1	-2	2	-4	15	-3	-2
COc1ccc2[nH]c3c(NCCCOC(C)C)ncnc3c2c1	31*	-1	-19	.	.	5
CC(=O)c1ccccc1OCC(=O)Nc1cccc(S(=O)(=O)N2CCCC2)c1	1	-24	46*	-9	-7	25
C[C@H](CO)N1C[C@H](C)[C@@H](CN(C)C(=O)CCCN(C)C)OCCCC[C@H](C)Oc2ccc(NC(=O)NC3CCCCC3)cc2C1=O	.	.	.	.	2	.
Cc1cc(C)c(S(=O)(=O)NCCc2ccccc2)c(C)c1	-2	-10	0	.	.	11
COc1ccc(NC(=O)c2cc(S(=O)(=O)N3CCc4ccccc43)cn2C)cc1	-4	.	6	0	-1	.
CN(C)c1ncnc2c1ccn2C1OC(CO)C(O)C1O (stereo not given)	-10	4	7	-132	-8	-1
Cc1nc([N+](=O)[O-])c(SCC(N)=O)n1Cc1ccccc1	-2	6	-3	.	.	-8
O=C(Nc1cccnc1)c1ccccc1Oc1ccccc1	.	12	0	14	-3	-14
CCC(=O)Nc1nc2ccc3nc(C)sc3c2s1	22	-43	-31	2	46*	44
CS(=O)(=O)N(CCc1ccccc1)CC(=O)Nc1ccccc1	-3	-2	0	4	4	7
CCc1ccc(NC(=O)c2cccnc2)cc1	53*	-67	-12	15	46*	74
CNS(=O)(=O)c1cccc(C(=O)OCC(=O)c2cc(C)n(CC3CCCO3)c2C)c1 (stereo not given)	10	-32	25	9	-6	33
CN(C)S(=O)(=O)c1ccc(NC(=O)CN2CCOCC2)cc1	3	-3	-1	-1	-6	5
COC(=O)C1CCCN1C(=O)C1CCCN1C(=O)CNC(=O)OCc1ccccc1 (stereo not given)	-1	9	9	82*	0	-11
O=c1/c(=C\c2cccnc2)sc2nc3ccccc3n12	15	-32	-15	-29	66*	38
O=C(Nc1ccccc1)c1nnsc1S(=O)c1ccc(Cl)cc1 (stereo not given)	-3	24	-21	.	44*	-29
Cc1cccc(NC(=O)Cn2cnc(S(=O)(=O)N3CCCC3)c2)c1C	-1	-13	-5	-5	7	15
CCOC(=O)CC(=O)CSc1ncc(C(=O)OCC)c(N)n1	-1	-16	11	120*	17	13
CC(C)CC#Cc1cnc2c(c1)C(=O)N([C@H](C)CO)C[C@H](C)[C@@H](CN(C)C(=O)c1ccc3c(c1)OCO3)O2	.	.	.	4	3	.
SMILES	Wnt bcat act	MITF TRPM1 inh	EBV LMP1 NFkB	Statin myotox sup	esBAF inh	MITF act
COC(=O)c1ccc(COC(=O)CNC(=O)c2ccc(OC)cc2)cc1	20	-59	-22	-10	68*	60
CNC(=O)N/N=C(\N)c1ccccn1	13	-17	-7	0	18	15
CCCc1cc(-c2ccc3c(c2)COc2c4ccccc4nn2-3)on1	36*	-78	-19	-2	-8	?
N#Cc1nc(-c2ccco2)oc1NCCCn1ccnc1	-3	3	-7	129*	-8	-3
COc1ccc(N2CCN(c3ccnc4cc(Cl)ccc34)CC2)cc1	-2	.	1	3	2	-5
COc1ccc2nc(N3CCN(C(=O)C4COc5ccccc5O4)CC3)sc2c1 (stereo not given)	-3	-97	-54	.	.	100*
CC(=O)Nc1ccc(S(=O)(=O)NC2=C(N3CCN(Cc4ccccc4)CC3)C(=O)c3ccccc3C2=O)cc1	-3	35	4	14	.	-32

Assay outcomes as filed in PubChem.
